# PubChem BioAssay (NCATS)
# Records with an inconclusive call do not appear. A number with no mark means an inactive call. Activity calls are given as the source filed them. The call rests on the fitted dose curve; in most records, active means well fitted curve in the direction sought with a large enough effect; inconclusive means small, poorly fitted or top-dose-only effect, or another doubt; inactive means no such curve, though single readings can be large; an effect the other way counts as inactive or inconclusive.
# Experiment: BET inhibitor-based combinations targeting novel dependencies in MECOM-rearranged (r) AML: SET-2 cell line (AID 2202231); further: nearly all actives have a fitted effect of over 35% in size;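 on viability: plate controls were DMSO treated cells for no effect and wells without cells for full effect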
# Conditions: SET-2 AML cells viability, CellTiter-Glo luminescence, 48 h; viability: stronger effect = lower value, concentration not given here
# In short: (§1)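 A 48 hr incubation preceded viability reading by CellTiter-Glo, with 15 min room-temperature development. Dose series had 11 points; normalization used DMSO and empty wells; AUC was computed and mean-centered per line as Z-AUC.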
# Potency means the concentration at half of the fitted maximal effect.
SMILES,viability,Potency
CCN(CC)CCCC(C)Nc1ccnc2cc(Cl)ccc12 (stereo unspecified),102%,–
CC(C)c1c(C(=O)Nc2ccccc2)c(-c2ccccc2)c(-c2ccc(F)cc2)n1CC[C@@H](O)C[C@@H](O)CC(=O)O,–,7.23 µM (active)
O=C1CCc2cc(OCCCCc3nnnn3C3CCCCC3)ccc2N1,–,16.6 µM (active)
CC(=O)O[C@]1(C(C)=O)CC[C@H]2[C@@H]3C=C(Cl)C4=CC(=O)[C@@H]5C[C@@H]5[C@]4(C)[C@H]3CC[C@@]21C,80.8%,–

# Experiment: BET inhibitor-based combinations targeting novel dependencies in MECOM-rearranged (r) AML: OCI-AML3 cell line (AID 2202232); further: nearly all actives have a fitted effect of over 35% in size;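 on viability (% of control): plate controls were DMSO vehicle wells for no effect and wells without cells for full effect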
# Conditions: CellTiter-Glo luminescence, 48 h; Potency: OCI-AML3 viability; series mostly up to 46 µM
# In short: as §1
SMILES,viability (% of control),Potency
CCN(CC)CCCC(C)Nc1ccnc2cc(Cl)ccc12 (stereo unspecified),92.2% [at 8.46 µM],–
CC(C)c1c(C(=O)Nc2ccccc2)c(-c2ccccc2)c(-c2ccc(F)cc2)n1CC[C@@H](O)C[C@@H](O)CC(=O)O,–,3.23 µM (active)
O=C1CCc2cc(OCCCCc3nnnn3C3CCCCC3)ccc2N1,–,inactive
CC(=O)O[C@]1(C(C)=O)CC[C@H]2[C@@H]3C=C(Cl)C4=CC(=O)[C@@H]5C[C@@H]5[C@]4(C)[C@H]3CC[C@@]21C,–,inactive

# Experiment: BET inhibitor-based combinations targeting novel dependencies in MECOM-rearranged (r) AML: UCSD-AML1 cell line (AID 2202235); further: nearly all actives have a fitted effect of over 40% in size;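 on viability (% of control): plate controls were DMSO vehicle wells for no effect and blank wells for full effect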
# Conditions: UCSD-AML1 AML cells viability, CellTiter-Glo, 48 h; series mostly up to 46 µM
# In short: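 Each compound is tested in an 11-point concentration series against 500 seeded cells/well for 48 hr. The luminescent viability signal is normalized to DMSO and blank wells, then reduced to AUC and a cell-line-centred Z-AUC.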
row,SMILES,Potency
1,CC(C)c1c(C(=O)Nc2ccccc2)c(-c2ccccc2)c(-c2ccc(F)cc2)n1CC[C@@H](O)C[C@@H](O)CC(=O)O,7.23 µM (active)
2,Cc1ccc(-c2cc(C(F)(F)F)nn2-c2ccc(S(N)(=O)=O)cc2)cc1,inactive
3,O=C1CCc2cc(OCCCCc3nnnn3C3CCCCC3)ccc2N1,inactive

# Experiment: BET inhibitor-based combinations targeting novel dependencies in MECOM-rearranged (r) AML: AML-194 cell line (AID 2202237; further: nearly all actives have a fitted effect of over 40% in size;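 on viability (% of control): plate controls were vehicle wells for no effect and wells without cells for full effect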)
# Conditions: AML-194 (MECOM-r AML) viability, CellTiter-Glo, 48 h; series mostly up to 46 µM
# In short: as §1
SMILES,viability (% of control),Potency
CCN(CC)CCCC(C)Nc1ccnc2cc(Cl)ccc12 (stereo unspecified),111% [at 8.46 µM],–
CC(C)c1c(C(=O)Nc2ccccc2)c(-c2ccccc2)c(-c2ccc(F)cc2)n1CC[C@@H](O)C[C@@H](O)CC(=O)O,–,12.9 µM (active)
Cc1ccc(-c2cc(C(F)(F)F)nn2-c2ccc(S(N)(=O)=O)cc2)cc1,–,inactive
O=C1CCc2cc(OCCCCc3nnnn3C3CCCCC3)ccc2N1,–,inactive
CC(=O)O[C@]1(C(C)=O)CC[C@H]2[C@@H]3C=C(Cl)C4=CC(=O)[C@@H]5C[C@@H]5[C@]4(C)[C@H]3CC[C@@]21C,–,inactive
